Measurements published in PubChem BioAssay (NCI).
About 83,000 compounds went through this panel and 20% of them were active in at least one assay; those are over-represented in the sample as a whole.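 Testing used 96-well plates and a 48-hour single-concentration exposure. Example: -40 means 40% of the starting cells died.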 A number with no mark means an inactive call. Activity calls are given as the source filed them. Rule for the calls: active = growth percent below 10; inactive = the rest.

Test system: HL-60(TB) leukemia
Assay: NCI-60 one-dose screen, 48 h (100 = growth as untreated, 0 = no growth, -100 = all killed)
Conditions: 10 µM unless noted

## CCN(C(=O)c1cc2ccccc2[nH]1)[C@H]1CCC[C@@H](NCc2ccc(OC)cc2)C1
  growth: 117%

## Nc1c(C(=O)Nc2ccccc2)sc2nc3c(cc12)CCC3
  growth: 60.9%

## Cc1nc2sc(C(=O)Nc3ccccc3)c(N)c2cc1C(=O)c1ccc(C(F)(F)F)cc1
  growth: 99.3%

## COc1cc2ncnc(Oc3ccc(NC(=O)Nc4ccc(C5(C#N)CCCC5)cc4)c4ccccc34)c2cc1OC
  growth: 72.6%

## COc1ccc(C(=O)c2sc3nc4c(c(C(F)(F)F)c3c2N)CN(C(C)=O)CC4)cc1OC
  growth: 98.7%

## Cc1cc(Cl)ccc1Nc1nc(C(F)(F)F)ccc1C(=O)N/N=C/c1ccc(F)cc1
  growth: -35.6% (active)

## C/C(=N\Nc1ccc([N+](=O)[O-])cn1)c1ccc(N)cc1
  growth: -30.8% (active)

## COc1ccc(/C(C)=C(\c2ccc(Cl)cc2)c2ccc(OCCN3CCCCCC3)cc2)cc1F
  growth: -15.4% (active)

## Cc1nn(-c2ccccc2)c(Oc2ccccc2)c1/C=N/NC(=O)Cn1c(=O)sc2ccccc21
  growth: 5.9% (active)

## COc1ccc(-c2nc3ccc(-c4nc5ccc(N6CCN(c7ccc(F)cc7)CC6)cc5[nH]4)cc3[nH]2)cc1OC
  growth: 46.5%

## CC(C)(C)OC(=O)NCCc1ccc(N)cc1
  growth: 89.4%

## C=C(C)[C@@H]1CC[C@]2(C(=O)N3CCN(C)CC3)CC[C@]3(C)[C@H](CC[C@@H]4[C@@]5(C)C/C(=C/c6ccco6)C(=O)C(C)(C)[C@@H]5CC[C@]43C)[C@@H]12
  growth: 64.2%

## Cc1ccc(-c2nc3ccccc3c(=O)n2/N=C/c2cccc3ccccc23)cc1
  growth: 85.1%

## COc1c(OCCCN2CCOCC2)ccc2c3n(c(=NC(=O)c4cnc(N)nc4)nc12)CCN3
  growth: 11.3%

## COc1ccc(S(=O)(=O)NCCNc2nccc(-c3c(-c4cccc(N)c4)nc4sccn34)n2)cc1
  growth: 116%

## Oc1ccccc1C=Nc1ccccc1N=Cc1ccccc1O.[Cu+2]
  growth: 55.8%

## C/C=C(\C)C(=O)NC1=CC[C@@]2(C)C(=CCC3C2CC[C@@]2(C)C3CC[C@@H]2C(C)N(C)C)C1=O (some centres undefined)
  growth: 8.53% (active)

## CCCCCCCCCCCCCCCc1ccc(C(=O)C[n+]2ccccc2)cc1
  growth: -69.3% (active)

## Cc1cc(C)c(O)c(CNCCCCCCNCc2cc(C)cc(C)c2O)c1
  growth: -43% (active)

## CC(=O)NCNC(C)=O
  growth: 113%

## Cc1cccc(NC2=C(Cl)C(=O)c3nc(C)ccc3C2=O)c1
  growth: -14.9% (active)

## COc1ccc2c(c1)OC13Oc4cc(OC)ccc4C=C1CCCCC3=C2
  growth: 104%

## CCN1C(=O)N(CC)C2Nn3c(s/c(=C4\C(=O)N(CCC(C)C)c5ccccc54)c3=O)=NC21 (centres undefined)
  growth: 83.1%

## OCCN(CCO)C(=S)S
  growth: 104%

## CC(CCN1CCN(CCC(C)CC(C)(C)C)C1CC(C)CC(C)(C)C)CC(C)(C)C (centres undefined)
  growth: 97.8%

## Cn1c2ccccc2c2nnc(N/N=C/c3ccccn3)nc21
  growth: -46.1% (active)

## O=C1CC(C(F)(F)F)=NN1C(=O)c1nn(-c2ccc(Cl)cc2)cc1O
  growth: 105%

## Cc1cc([N+](=O)[O-])ccc1NC(=O)c1ccc2c(c1)nc(-c1ccccc1)n2C1CCCCC1
  growth: 64.7%

## Nc1nc(N)c2cc(Sc3ccc4ccccc4c3)ccc2n1
  growth: 31.4%

## C/C(=C(/c1ccc(O)cc1)c1ccc(OCCN(C)C)cc1)c1ccccc1
  growth: 76%

## CN(C)CCCC(C#N)c1ccccc1 (centres undefined)
  growth: 118%

## O=C1C(=O)/C(=C/c2ccccc2)CCCCCC/C1=C/c1ccccc1
  growth: 46.6%

## O=C(N/N=C\c1ccccc1S(=O)(=O)O)N/N=C/c1ccccc1S(=O)(=O)O
  growth: 91.7%

## CSc1nc(NCCN2CCOCC2)c(C#N)c(-c2cccc([N+](=O)[O-])c2)n1
  growth: 100%

## Nc1ccc(C2=NN(c3ccccc3)C(c3ccc(Cl)cc3)C2)cc1 (centres undefined)
  growth: 59.6%

## COc1cc2cc(c1Cl)N(C)C(=O)C[C@H](OC(=O)[C@H](C)N(C)C(=O)CCS)C[C@]1(C)O[C@H]1[C@H](C)[C@@H]1C[C@@](O)(NC(=O)O1)[C@H](OC)/C=C/C=C(\C)C2
  growth: -28% (active)

## c1cn2cc(-c3ccc4cn[nH]c4c3)nc(Nc3ccc(N4CCOCC4)cc3)c2n1
  growth: 71.1%

## COc1ccc(C2(O)CCCCC2)cc1
  growth: 95.6%

## CCOc1ccc2nc(SCc3nc4n(n3)S(=O)(=O)c3ccccc3N4C)sc2c1
  growth: 12.9%

## COS(=O)(=O)c1ccc(Br)cc1
  growth: 122%

## COc1ccc(/C=C/C(=O)NCC(C)O)cc1 (centres undefined)
  growth: 109%

## O=C(N/N=C/c1ccncc1)c1ccccc1Nc1cccc(C(F)(F)F)c1
  growth: 77.7%

## [O-][n+]1ccccc1CCN(O)CCc1cccc[n+]1[O-]
  growth: 74.2%

## COc1cc(/C=C/c2cc(/C=C/c3ccc(O)c(OC)c3)n(C(=O)Nc3ccc(Cl)cc3)n2)ccc1O
  growth: -20.9% (active)

## CCOC(=O)C1=C(C)NC(SCc2cc(=O)oc3ccc(F)cc23)=N[C@@H]1c1cccc2ccccc12
  growth: 78.4%

## COc1cc2c(cc1NC(=O)C(Cl)Cl)-c1ccc(NC(=O)C(Cl)Cl)cc1C2
  growth: -14.5% (active)

## Cc1ccc2c(c1)C(=O)/C(=C/c1cccc(OCC(=O)c3ccc(Cl)cc3)c1)CS2
  growth: 43.1%

## COc1cc(-c2nc(N=Nc3c(O)[nH]c4ccc(Br)cc34)[nH]c(=O)c2C#N)cc(OC)c1OC
  growth: 101%

## NC(=O)OCCn1cc(-c2nc(-c3c[nH]c4ncccc34)cs2)c2ccccc21
  growth: 6.14% (active)

## CN(C(=O)NCc1cccc(F)c1Cl)[C@H](COC(=O)Nc1cc2ccccc2cn1)CC(O)CO (some centres undefined)
  growth: 90.5%

## CCOC(=O)c1ccc(Nc2ccnc(SCC(=O)c3ccc(C#N)cc3)n2)cc1
  growth: 75.6%

## Nc1cc2c(cc1Br)-c1c(C(=O)O)cccc1C2O (centres undefined)
  growth: 77.8%

## O=C1C=CC(O)=CC1=P(c1ccccc1)(c1ccccc1)c1ccccc1
  growth: 97.8%

## C[n+]1ccc(CCc2c[nH]c3ccccc23)cc1
  growth: 90.6%

## COC(=O)c1nc(-c2ccccc2)oc1S(=O)(=O)N(C)CCO
  growth: -24.6% (active)

## COc1ccc2c(c1)-c1c(c3cc(OC)ccc3n(CCN(C)C)c1=O)C2=O
  growth: 18%

## CCCCCCCC/C=C\CCCCCCCC(=O)OCCCCCC
  growth: 93.6%

## COc1cc(NS(C)(=O)=O)ccc1Nc1c2ccc(Cl)cc2nc2c(OC)cccc12
  growth: -30.1% (active)

## FC(F)(F)Oc1cccc(-c2cnc3ccc(-c4ccncc4)nn23)c1
  growth: -19.3% (active)

## O=C(c1ccccc1)[C@@H](c1ccccc1)[C@]1(O)C(=O)Nc2ccccc21
  growth: 107%

## C/C(=N\O)c1ccccn1
  growth: 112%

## COc1ccc2c(c1)c(C(=O)c1nc(-c3cn(C)c4ccccc34)no1)cn2C
  growth: 92%

## CC(C)(C)CC(C)(C)NC(=O)Nc1ncccc1OCc1ccccc1
  growth: 90.5%

## CCCCCCCCCN1C(=O)/C(=c2\sc3n(c2=O)C2C(NN=3)N(CC)C(=O)N2CC)c2ccccc21 (centres undefined)
  growth: 84.1%

## COc1ccc(C(=O)C(CN(C)C)c2ccccc2)cc1 (centres undefined)
  growth: 3.71% (active)

## CS(=O)(=O)N1CCN(Cc2cc3nc(-c4cccc5[nH]ncc45)nc(N4CCOCC4)c3s2)CC1 (tested in a mixture with another compound)
  growth: 5.83% (active)

## COc1cc(-c2nc(-c3nc4ccc(Cl)cc4[nH]3)cc3c2[nH]c2ccccc23)cc(OC)c1OC
  growth: 68.7%

## OCCNc1nc(NCCO)nc(Nc2ccc(C3=NN(c4cc(Cl)cc(Cl)c4)C(c4ccc(Cl)cc4)C3)cc2)n1 (centres undefined)
  growth: 13.7%

## CCN(CCNc1ccc(C)c2sc3cc(Cl)ccc3c(=O)c12)CC(C)O (centres undefined)
  growth: 9.78% (active)

## CC(=NCc1ccccc1)c1ccc(O)cc1O
  growth: 102%

## CC(=O)OC(c1ccccc1)C1CCOC1=O (centres undefined)
  growth: 113%

## COc1ccccc1CNCCCCCCCCCCCCN1C(=O)c2ccc3c4c(ccc(c24)C1=O)C(=O)N(CCCCCCCCCCCCNCc1ccccc1OC)C3=O
  growth: 85.8%

## CCN(CC)c1ccc(-c2cc(-c3cc(OC)c(OC)c(OC)c3)nc(N3CCC(O)CC3)c2C#N)cc1
  growth: -14.1% (active)

## CCOC(=O)c1[nH]c(C)c(C(=O)O)c1C
  growth: 91.6%

## CC1SC(c2ccccc2O)N(NC(=O)CCC(=O)c2nc3ncccc3[nH]2)C1=O (centres undefined)
  growth: 101%

## Cc1ccc(NC(=O)C(Cl)Cl)cc1
  growth: -48.8% (active)

## COc1ccc(-c2cn[nH]c2-c2cc(OC)c3c(c2)OCCO3)cc1
  growth: -33.2% (active)

## COc1cc(/C=C2\CCC/C(=C\c3cc(CN4CCCC4)c(O)c(OC)c3)C2=O)cc(CN2CCCC2)c1O
  growth: 5.18% (active)

## CCCCCCCCCCC(CN(CC)CC)C(O)c1ccccc1 (centres undefined)
  growth: 44.7%

## CCOc1nc(-c2ccccc2)cc2c(O)c(C(=O)NC(C)C)[nH]c(=O)c12
  growth: 168%

## COc1cccc(-c2nc(-c3ccc(NS(=O)(=O)c4ccccc4)cc3)[nH]c2-c2ccnc(Br)c2)c1
  growth: -11.5% (active)

## O=[N+]([O-])c1cccc(-c2nc3sccn3c2-c2ccnc(NCCCNS(=O)(=O)c3ccc(F)cc3)n2)c1
  growth: -12.9% (active)

## O=c1[nH]c(O)c(/C=C2/C=Nc3ccccc32)[nH]1
  growth: 35.4%

## COC(=O)N[C@H]1CCc2c(Cl)c(OC)c(OC)c(OC)c2-c2ccc(SC)c(=O)cc21
  growth: -42.4% (active)
